Experimental data taken from PubChem BioAssay AID504339 (National Center for Advancing Translational Sciences (NCATS), 2011).
Out of some 390,000 compounds screened, about 17,000 (4.4%) were called active. Entries that show only a call come without a potency. Roughly 8% stayed inconclusive and do not appear here. Calls follow the shape of the dose curve; as a rule, active = well fitted inhibition curve with a large enough effect; inconclusive = small, poorly fitted or top-dose-only effect; inactive = no such curve, though single readings can be large or run the other way. The full list was thinned out, with actives kept by preference.

Target: Lysine-specific demethylase 4A (Homo sapiens) (UniProt O75164)
Assay: qHTS Assay for Inhibitors of JMJD2A-Tudor Domain; also: nearly all actives have a fitted effect of over 50% in size
Settings: AlphaScreen JMJD2A-Tudor / H3K4me3 peptide binding; series mostly up to 114 µM
Excerpt: JMJD2A is a jumonji-domain-containing lysine demethylase that uses Fe(II) together with 2-OG to effect oxidative demethylation of histones. Methylation is one of many […] modification that affect epigenetic transcription. […] It is proposed that the functions of JmjD2A binding to the histones, is to maintain marks after they are installed and to spread the modifications by […], establishing a self-propagating cycle for rapid methylation over a large area of chromatin. […] Thus, small molecule targeting of the JMJD2A-tudor domain interaction with its target methylhistone mark is expected to enable sophisticated experiments probing the fine regulatory pathways leading to selective demethylation of a given methyllysine locus based on the methylation state of adjacent histone marks. A quantitative high throughput AlphaScreen has been developed to identify small molecule inhibitors based on a protocol published by NCGC and SGC [4].
Although AlphaScreen has significant advantages with its utility in a variety of epigenetic target assays, the primary screening data provided in this deposition should be used with caution due to the prevalence of screening artifacts. The top compound concentration tested was high (>100uM) in this assay, which increases number of actives and potential artifacts. An AlphaScreen counterscreen is highly recommended to be run against any putative actives to eliminate non-specific artifacts. Alternatively, one can use other AlphaScreen assays in PubChem to filter out promiscuous hits.
[1] Lee, J. et al. Distinct binding modes specify the recognition of methylated histone H3K4 and H4K20 by JMJD2A-tudor. Nat Struct Mol Biol. 15(1); 109-11. 2008. PMID: 18084306
[2] Yasgar, et al. Compound Management for Quantitative High-Throughput Screening. JALA. 2008 Apr;13(2):79-89. PMID: 18496600
[3] Inglese, et al. Quantitative high-throughput screening: a titration-based approach that efficiently identifies biological activities in large chemical libraries. Proc Natl Acad Sci. 1;103(31):11473-8. 2006. PMID: 16864780
[4] Quinn et al. A homogeneous method for investigation of methyl-dependent protein-protein interactions in epigenetics. Nucleic Acids Res., 38(2):e11. 2010. PMID: […]
[5] Baell,Holloway. New substructure filters for removal of pan assay interference compounds (PAINS) from screening libraries and for their exclusion in bioassays. J Med Chem. 53(7):2719-40. 2010. PMID: 20131845
NIH Molecular Libraries Probe Production Network [MLPCN]
NIH Chemical Genomics Center [NCGC]
Structural Genomics Consortium (SGC)
To each well of a 1,536w plate, 2ul of JMJD2A-Tudor (final 100nM) and 1ul biotinylated histone peptide methylated at Lys4 [b-H3(1-18)K4me3] (final 50nM) were added in 1x PBS buffer, pH 7.4, containing 0.01% Tween-20, using a nanoliter dispenser. Formation of a protein-peptide complex proceeded at room temperature for 30 min. A Kalypsys pin-tool transferred 23nl of library compound solution in DMSO to each well. Following a 30 min incubation of the protein-peptide complex with compounds at room temperature, a mixture of 40 µg/mL each streptavidin-coated donor and nickel chelate acceptor AlphaScreen beads (final 10 µg/mL) was added in a 1ul dispense for a final volume of 4ul, followed by a brief centrifugation (1000 rpm, 1 min). Plates were incubated protected from the light for 20 min at room temperature. Microplates were then read on an EnVision multilabel plate reader using the 1,536 plate HTS AlphaScreen aperture (excitation time 80 ms, measurement time 240 ms).
Potency is read from the fitted curve at half-maximal effect.

Chain of Lysine-specific demethylase 4A (Homo sapiens) (O75164 whole entry, looked up, the tested form may be a part): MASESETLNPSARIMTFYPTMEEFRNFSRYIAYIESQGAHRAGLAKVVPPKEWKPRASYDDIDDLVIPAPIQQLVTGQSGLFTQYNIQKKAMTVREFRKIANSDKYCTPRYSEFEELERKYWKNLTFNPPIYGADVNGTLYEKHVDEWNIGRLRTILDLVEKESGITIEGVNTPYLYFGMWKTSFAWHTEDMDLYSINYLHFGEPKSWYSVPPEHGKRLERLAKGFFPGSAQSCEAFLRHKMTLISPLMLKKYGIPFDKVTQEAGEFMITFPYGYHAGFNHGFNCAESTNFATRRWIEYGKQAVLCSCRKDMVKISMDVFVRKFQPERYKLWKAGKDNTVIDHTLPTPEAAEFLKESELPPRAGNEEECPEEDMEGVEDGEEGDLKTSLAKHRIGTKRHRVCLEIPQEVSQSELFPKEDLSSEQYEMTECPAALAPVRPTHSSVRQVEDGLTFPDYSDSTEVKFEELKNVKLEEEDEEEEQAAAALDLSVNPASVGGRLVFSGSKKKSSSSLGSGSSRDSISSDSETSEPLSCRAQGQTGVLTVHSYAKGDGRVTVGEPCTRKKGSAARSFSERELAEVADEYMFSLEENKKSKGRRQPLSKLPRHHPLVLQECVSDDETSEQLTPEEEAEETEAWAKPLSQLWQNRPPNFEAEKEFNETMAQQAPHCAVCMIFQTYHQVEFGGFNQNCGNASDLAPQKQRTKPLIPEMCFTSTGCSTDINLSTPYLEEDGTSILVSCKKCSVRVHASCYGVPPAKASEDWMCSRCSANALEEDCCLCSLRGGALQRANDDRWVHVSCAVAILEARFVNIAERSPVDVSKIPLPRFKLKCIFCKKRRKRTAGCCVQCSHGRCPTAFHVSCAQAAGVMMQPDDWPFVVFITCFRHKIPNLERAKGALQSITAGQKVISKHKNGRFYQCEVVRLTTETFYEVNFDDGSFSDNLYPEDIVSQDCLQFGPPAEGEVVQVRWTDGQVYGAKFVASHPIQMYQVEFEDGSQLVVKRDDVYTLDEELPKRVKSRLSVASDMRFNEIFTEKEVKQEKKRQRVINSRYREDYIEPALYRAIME

SMILES | Potency
COC(=O)c1c(NC(=O)c2cc(=O)c3c(C)cc(C)cc3o2)sc2c1CCCC2 | inactive
CN=C1S/C(=C\c2c(OC)cc(OC)cc2OC)C(=O)N1C | inactive
C[n+]1ccccc1C1CCCC/C1=N\Nc1ccc([N+](=O)[O-])cc1[N+](=O)[O-] (centres undefined) | inactive
COc1cccc2c(O)cc(=O)n(C)c12 | inactive
CNc1ccc(NC(C)=O)cc1[N+](=O)[O-] | inactive
O=C(CSc1ncn[nH]1)Nc1nsc(-c2ccccc2)n1 | inactive
CO/N=C(\N)c1ccc([N+](=O)[O-])cc1 | inactive
CN1CCOc2cc(S(=O)(=O)N3CCN(S(=O)(=O)c4c(F)cccc4F)CC3)cnc21 | inactive
CC1Cc2cc(/C(O)=C3\C(=O)C(=O)N(CCN4CCOCC4)C3c3ccccc3F)ccc2O1 (centres undefined) | 39.8 µM (active)
O=C(Nc1ccc(Oc2ccccc2)cc1)C1CCN(S(=O)(=O)c2ccc(Cl)cc2)CC1 | inactive
COc1ccccc1CNC(=O)C(Cc1ccccc1)NS(=O)(=O)c1ccc2c(c1)oc(=O)n2C (centres undefined) | inactive
CCN(CC)C(=O)CSc1nc2cc3c(cc2c(=O)n1CCCC(=O)NCc1ccc2c(c1)OCO2)OCO3 | inactive
O=C(N/N=C/c1ccccn1)c1cccc(NC(=O)c2ccc(Cl)cc2)c1 | inactive
Clc1ccccc1-c1cc(COc2ccc3ccccc3c2)no1 | inactive
CCOC(=O)c1ccccc1CN1C(=O)c2ccccc2S1(=O)=O | inactive
CCC(=O)Nc1nnc(S(=O)(=O)N(CC(C)C)c2ccccc2)s1 | inactive
CCc1ccccc1NC(=O)N1CCN(C(=O)c2nsc3ccccc23)CC1 | inactive
CCOc1ccc(N(CC)S(=O)(=O)N2CCCC(C(=O)NCc3ccc(Cl)cc3)C2)cc1 (centres undefined) | inactive
Cc1ccc(OCc2nnc(SC3CCc4ccccc4C3=O)n2C)cc1 (centres undefined) | 28.2 µM (active)
COc1ccc(C(=O)NC(=O)CSc2nnc(-c3ccco3)n2-c2ccccc2)cc1 | inactive
CC(=O)c1ccc(NC(=O)COc2ccccc2-c2nc(-c3ccccc3)no2)cc1 | inactive
COCCCn1c(SCC(=O)Nc2ccccc2)nnc1-c1ccncc1 | inactive

SMILES | Potency
Cc1ccccc1CN1C[C@@H]2C[C@@H](c3cn(C)nc3-c3ccccc3)N3CCC[C@@]23C1=O | 63.1 µM (active)
O=S(=O)(c1ccc(Cl)cc1)c1nnn2c1nc(NC1CCCC1)c1sccc12 | inactive
COc1cccc(CN2CCNC(=O)C2CC(=O)N(C)CCc2ccccn2)c1 (centres undefined) | inactive
NC(=O)[C@H]1CC2(CC(c3cccc(NC(=O)[C@H]4CCC(=O)N4)c3)=NO2)CN1C(=O)c1ccccc1C(=O)c1ccccc1 (some centres undefined) | 89.1 µM (active)
N#Cc1ccccc1-n1c(N)c(C(=O)N2CCCC2)sc1=S | 56.2 µM (active)
O=C(OC12CC3CC(CC(C3)C1)C2)c1ccc(NCc2cc(O)ccc2O)cc1 | 56.2 µM (active)
CCN(CC)CCN(C(=O)c1cccc([N+](=O)[O-])c1)c1nc2ccc(OC)cc2s1 | inactive
CN(Cc1ccccc1)C(=O)CCS(=O)(=O)c1cc(Br)cc2c1N(C(=O)C1CC1)CC2 | inactive
O=S(=O)(c1ccccc1)c1nc(-c2ccccc2)oc1NCCCN1CCOCC1 | inactive
CCOc1ccc(NCCC(=O)c2ccc3c(c2)OCO3)cc1 | 39.8 µM (active)
COCc1c(N)c(C)nc(Cl)c1C#N | 11.2 µM (active)
COc1ccccc1N1CCN(/N=C/c2ccc(O)cc2O)CC1 | inactive
Cc1nc(COc2cccc(Cl)c2)sc1C(=O)/C=C/N(C)C | inactive
O=C(/C=C/c1ccccc1[N+](=O)[O-])OCC(=O)N1CCCC1 | inactive
N#Cc1ccc(OC2=NS(=O)(=O)c3ccccc32)cc1 | inactive
COc1ccc(CCC(=O)NCCc2csc(-c3ccc(Cl)cc3)n2)cc1 | inactive
COc1ccc(C2/C=C\CN(Cc3ccco3)C(C)C(=O)N2Cc2ccc(F)cc2)cc1 (centres undefined) | inactive
CCc1ccc(NC(=O)N2CCN(C(=O)c3nsc4ccccc34)CC2)cc1 | inactive
CCOc1ccc(/C(O)=C2/C(=O)C(=O)N(Cc3cccnc3)C2c2ccc(N(C)C)cc2)c(C)c1 (centres undefined) | 56.2 µM (active)
Cc1cc(S(=O)(=O)NCc2ccccn2)c(Cl)cc1Cl | inactive
Cc1cc(Nc2ccc(N3CCOCC3)cc2)c2cccc(C)c2n1 | inactive
CCOc1ccc(NC(=O)C(CC(C)C)N2Cc3ccccc3C2=O)cc1 (centres undefined) | inactive

SMILES | Potency
COC(=O)CN1C(=O)C(O)=C(C(C)=O)C1c1ccc([N+](=O)[O-])cc1 (centres undefined) | 31.6 µM (active)
OCCN(Cc1ccccc1)Cc1ccc(Cl)cc1 | 10 µM (active)
COc1ccc(NC(=O)Cn2c(=O)n(CCC(C)C)c(=O)c3cccnc32)cc1Cl | inactive
COc1ccc(NC(=S)NCC2CCN(c3ccc(OC)cc3)C2)cc1 (centres undefined) | 35.5 µM (active)
CNC(=O)NC(=O)CSc1nnc(-c2ccc(F)cc2)n1CC1CCCO1 (centres undefined) | inactive
O=S(=O)(NCCc1ccncc1)c1ccccc1 | inactive
CCOC(=O)Cc1ccc(NC(=O)Nc2c[nH]c(=O)[nH]c2=O)cc1 | inactive
COc1ccccc1CCNC(=O)c1cccn1-c1nnc(N2CCCCC2)s1 | inactive
COC(=O)c1ccccc1NC(=O)Cn1c(=O)cc(C)c2c(C)nn(-c3cccc(Cl)c3C)c21 | inactive
O=C(NC1CC(=O)N(c2ccc(Cl)cc2)C1)C1CCCC1 (centres undefined) | inactive
CC(C)(C)c1ccc(C(=O)N2CCC(c3nc(-c4ccc(S(=O)(=O)N5CCCC5)cc4)no3)CC2)cc1 | inactive
Cc1cc(NC(=O)CSc2nnc(-c3ccco3)n2N)no1 | inactive
O=C(NNC(=O)c1cccnc1)Nc1ccccc1 | inactive
COc1ccc(CC(=O)N[C@@H](CCSC)c2nc3ccccc3[nH]2)cc1 | inactive
Cc1nn(CC(=O)NCCc2ccccc2)c(=O)c2c1sc1ccccc12 | inactive
Oc1c(C(c2ccc(F)cc2)N2CCN(Cc3ccccc3)CC2)sc2nc(-c3ccco3)nn12 (centres undefined) | inactive
COc1ccc(/C=C2\CCc3ccccc3C2=O)c(OC)c1OC | inactive
Cc1cccc(-n2c(N)c(C(=O)N3CCN(C)CC3)sc2=S)c1 | 79.4 µM (active)
Cc1ccc(S(=O)(=O)NC2CCCCCC2)cc1 | inactive
COC(=O)C(C)C1Sc2ccccc2NC1=O (centres undefined) | inactive
O=C1c2ccccc2C(=O)N1c1ccc(S(=O)(=O)N2CCOCC2)c2ccccc12 | inactive
Clc1ccc(CN2CCCCCC2)cc1Cl | 3.98 µM (active)

SMILES | Potency
COc1ccc(NC(=O)Cn2c(=O)cc(C)c3c(C)nn(-c4cccc(Cl)c4C)c32)cc1OC | inactive
CC1(C)CC(=O)C=C(N2CCOCC2)C1 | inactive
Cc1ccc(F)cc1S(=O)(=O)N1CCC(c2nc3ccccc3s2)CC1 | inactive
Cc1ccc(CC2CC(=O)N(c3ccc4c(c3)OCCO4)C2=O)cc1 (centres undefined) | inactive
COC(=O)c1cccc(Cn2nnc3sc4c(c3c2=O)CCC(C(C)(C)C)C4)c1 (centres undefined) | inactive
Nc1cc(N)nc(SCc2ccc(Cl)cc2)n1 | inactive
Cc1ccccc1CS(=O)(=O)CC1Nc2ccc(C(=O)NCc3ccc(Cl)cc3)cc2NC1=O (centres undefined) | inactive
Cc1cc(NC(=O)c2ccc(-c3ccc(Cl)cc3)o2)cc(-c2nc3ncccc3o2)c1O | inactive
Cc1nc2ccccc2nc1N/N=C/c1ccc(O)cc1O | 14.1 µM (active)
COCCn1c(SCC(=O)c2cc(C)ccc2C)nc2cc(C(=O)NC3CCCC3)ccc2c1=O | inactive
CC1CCN(S(=O)(=O)c2ccc3c(c2)N(CC(=O)NCCc2ccccc2)C(=O)CO3)CC1 | inactive
CCc1ccc(NC(=O)c2cc3c(=O)n(Cc4cccnc4)ccc3nc2C)cc1 | inactive
Cc1ccc(-c2cnc(C3CC3)o2)cc1S(=O)(=O)Nc1cccc(C)c1C | inactive
CCOC(=O)C1CCN(C(=O)Nc2ccc(Cl)cc2)CC1 | inactive
Cc1ccc(NC(=O)c2oc3ccccc3c2NC(=O)Cc2cccs2)cc1 | inactive
CC(C)Cn1c(=O)c2ccccc2n2c(CCC(=O)N3CCN(c4cccc(Cl)c4)CC3)nnc12 | inactive
COc1ccc(-c2c(-c3cc(OC)cc(OC)c3)n(C)c3ccc(-c4ccn[nH]4)cc23)cc1 | 22.4 µM (active)
COc1ccc(Br)cc1CNC(=O)c1cc(=O)[nH]c2ccc(S(=O)(=O)N3CCCC3)cc12 | inactive
O=C(NCCc1ccc(Cl)cc1)c1ccc2nc(CCc3ccccc3)oc2c1 | inactive
COc1ccc(CNc2nc(-c3ccc(Cl)cc3)nn2C(=O)c2ccccc2)cc1 | inactive
Cc1cccc(N2CCN(C(=O)CCn3c(=O)c4cccn4c4cccnc43)CC2C)c1 (centres undefined) | inactive
CC1(C)NC(=O)N(CCOc2cccc(Oc3ccccc3)c2)C1=O | inactive

SMILES | Potency
Cn1c(=O)c(=O)n(C)c2cc(NC(=O)c3ccccc3Br)ccc21 | inactive
CCCCC(CC(C)O)c1n[nH]c(=S)n1-c1ccccc1 (centres undefined) | 28.2 µM (active)
Cc1nc(CNc2ncnc3ccc(-c4ccc5c(c4)OCO5)cc23)cs1 | 79.4 µM (active)
Cc1ccc(S(=O)(=O)N2CCCc3cc(NS(=O)(=O)c4cc(C)ccc4C)ccc32)cc1 | inactive
CCn1c(C(C)NC(=O)c2ccc(C)cc2)n[nH]c1=S (centres undefined) | 6.31 µM (active)
CSc1nc(C)cc(SC(C(C)=O)C(=O)Nc2ccccc2)n1 (centres undefined) | 56.2 µM (active)
O=C(CN1CCOCC1)Nc1ccccc1 | inactive
C=CCC(Nc1ccccc1)c1cccc(OC)c1OC (centres undefined) | inactive
COc1ccc(C2C(C#N)=C(N)Oc3n[nH]c(C)c32)cc1CN1CCN(c2ccc(F)cc2)CC1 (centres undefined) | 44.7 µM (active)
CCOc1ccc(CNC(=O)Cn2cc3c(n2)-c2c(oc(C(=O)N4CCCC4)c2C)CC3)cc1 | inactive
CCOc1ccc(NC(=O)CCc2c(C)nn(-c3ccc(N4CCCC4)nn3)c2C)cc1 | inactive
O=C(NCc1ccccn1)[C@]1(C(F)(F)F)C[C@H](CCc2ccccc2)CCCO1 | 39.8 µM (active)
CCOC(=O)c1ccc(NC(=O)c2c(NCc3cccc(OC)c3)sc3c2CCC3)cc1 | inactive
Cc1ccc(C)c(N2CCN(C(=O)Cn3ncn4cccc4c3=O)CC2)c1 | inactive
O=C(c1ccc2c(c1)N(Cc1ccc(F)cc1)C(=O)c1ccccc1S2(=O)=O)N1CCN(c2ccccn2)CC1 | inactive
CCNS(=O)(=O)c1cc(-c2nnc(Nc3cccc(C(F)(F)F)c3)c3ccccc23)ccc1C | inactive
COc1cc(OC)c(NC(=O)c2cc(S(=O)(=O)N3CCCC3)cn2C)cc1Cl | inactive
O=C(CSc1nc(Nc2ccc(F)c(F)c2)c2ccccc2n1)c1ccc(Cl)cc1 | inactive
CCN1/C(=C/c2ccc3ccc(C)cc3[n+]2CC)Sc2ccccc21 | 89.1 µM (active)
CN(C)S(=O)(=O)c1ccc(C(=O)N(Cc2cccnc2)c2nc3c(F)cc(F)cc3s2)cc1 | inactive
Oc1ccc(N=Cc2sc3ccccc3c2Cl)cc1 | 50.1 µM (active)
